CRFR2-BP antag: blocks CRF-induced signaling of the CRF-BP/CRF-R2 complex. HEK293 CRF-R2/CRF-BP, CRF-induced calcium fluorescence. inhibition, % at 11.8 µM. actives 0.59% (n = 350,000). AID 588475;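 active = inhibition of the ligand-induced calcium signal above about 50% at the single tested concentration, limit read from the data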
MEKK2 mut-MEK5: signal of MEK5 binding to mutant human MEKK2 PB1 domain | bead flow cytometry, Alexa488-MEK5 binding to MEKK2 mutant | percent response, % at 10 µM | actives 0.35% (n = 290,000); in the data active = percent response above about 24%, passing the limit was not always enough
MEKK3 PB1 HTS: modulators (inhibitors or enhancers) of MEK5 binding to human MEKK3 PB1 domain; actives 1.4% (n = 290,000); bead-based flow cytometry, Alexa488-MEK5 binding to MEKK3; actives lie on both sides; 0 = blocked by unlabeled MEK5, 100 = vehicle; Q99759; binding response (% of control), % at 10 µM;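 active = binding response more than 3 SD above or below the average of its plate-row segment, actives on both sides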;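 note: Alexa488 bead fluorescence after subtracting the streptavidin-only scavenger bead signal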
CRFR2-BP ag: CRF-BP/CRF-R2 complex agonism; HEK293 CRF-R2/CRF-BP, calcium dye fluorescence (FLIPR); percent of saturating CRF peptide response; activation, % at 13.2 µM; actives 0.46% (n = 350,000); AID 588473;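 active = activation of at least 50%, plus an integration ratio under a set limit after plate pattern correction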
ABCB6 inh MLPCN: human ABCB6 transporter inhibition | Q9NP58 | K562-ABCB6 porphyrin accumulation, flow cytometry, 1 h; hits give low values | fluorescence ratio to DMSO, % at 10 µM | actives 0.19% (n = 360,000) | AID 602162;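 active = fluorescence ratio to DMSO below 75%, the collection mean minus 3 SD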;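 note: signal is porphyrin accumulated inside mitochondria; lower ratio means ABCB6 inhibition with less porphyrin fluorescence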
Target sequence (Q9NP58 whole entry, looked up): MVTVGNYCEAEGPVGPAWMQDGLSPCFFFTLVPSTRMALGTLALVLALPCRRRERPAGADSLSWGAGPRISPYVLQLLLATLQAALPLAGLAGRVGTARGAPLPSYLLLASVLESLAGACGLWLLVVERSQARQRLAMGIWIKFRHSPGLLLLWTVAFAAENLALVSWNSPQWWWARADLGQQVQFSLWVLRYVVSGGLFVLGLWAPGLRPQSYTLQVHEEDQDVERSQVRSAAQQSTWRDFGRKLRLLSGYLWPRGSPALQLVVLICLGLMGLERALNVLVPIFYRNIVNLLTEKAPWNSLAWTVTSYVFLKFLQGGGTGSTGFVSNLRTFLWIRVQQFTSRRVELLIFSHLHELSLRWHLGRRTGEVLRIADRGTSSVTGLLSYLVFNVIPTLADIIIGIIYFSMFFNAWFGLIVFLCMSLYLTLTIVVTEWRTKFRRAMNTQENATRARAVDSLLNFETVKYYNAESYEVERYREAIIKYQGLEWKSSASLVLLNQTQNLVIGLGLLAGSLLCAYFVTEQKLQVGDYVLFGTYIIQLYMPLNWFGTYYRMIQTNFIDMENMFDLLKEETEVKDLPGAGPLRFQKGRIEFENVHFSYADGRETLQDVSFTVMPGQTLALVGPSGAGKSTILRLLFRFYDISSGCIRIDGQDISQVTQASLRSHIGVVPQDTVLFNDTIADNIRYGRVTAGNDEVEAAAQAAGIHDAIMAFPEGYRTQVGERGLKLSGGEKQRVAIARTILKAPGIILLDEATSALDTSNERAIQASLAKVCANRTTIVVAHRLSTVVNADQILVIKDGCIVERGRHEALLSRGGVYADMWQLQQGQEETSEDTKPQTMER
MEKK2 WT-MEK5: raises or lowers MEK5 binding to wildtype human MEKK2 PB1 domain. Q9Y2U5. AID 1531. actives 1.1% (n = 290,000). binding response (% of control), % at 10 µM. bead flow cytometry, Alexa488-MEK5 binding to MEKK2 WT; actives lie on both sides; in the data active = binding response below about 67% or above about 130%
MEKK2wt confirm: raises or lowers MEK5 binding to wildtype human MEKK2, retest; shares compounds with MEKK3 PB1 HTS; bead flow cytometry, Alexa488-MEK5 binding to MEKK2 WT; actives lie on both sides; binding response (% of control), % at 10 µM; actives 2.4% (n = 5,900); AID 1892; in the data active = binding response below about 16% or above about 210%; inactive = in between
MEKK2mut-MEK5: signal of MEK5 binding to mutant human MEKK2, retest. shares compounds with MEKK3 PB1 HTS. percent response, % at 10 µM. AID 1893. actives 2% (n = 5,900). bead flow cytometry, Alexa488-MEK5 binding to MEKK2 mutant; in the data active = percent response mostly above about 71%, no sharp cut-off; inactive = mostly below about 38%;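 note: higher means compound restores mutant binding toward wildtype level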
MEKK3 confirm: MEKK3-MEK5 PB1 inhibition, single concentration confirmation. shares compounds with MEKK3 PB1 HTS. bead flow cytometry, Alexa488-MEK5 binding to MEKK3; hits give low values. binding response (% of control), % at 10 µM. actives 1.8% (n = 5,900);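 active = binding response below 72% of control, or above a set upper limit, though filed actives all read lower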;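 note: lower values mean stronger disruption of MEK5 binding to MEKK3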
Numbers stand for hits; [ ] = remark or other dose. A selection: hits, their analogues and other compounds. The true share with any hit is near 2.9%.

O=C(Cc1csc(Nc2nc(=S)[nH]c3ccccc23)n1)NCCCN1CCN(c2ccccc2F)CC1 was read as CRFR2-BP antag inactive, MEKK2 mut-MEK5 inactive, MEKK3 PB1 HTS inactive, CRFR2-BP ag inactive, ABCB6 inh MLPCN inactive, MEKK2 WT-MEK5 147, MEKK2wt confirm inactive, MEKK2mut-MEK5 inactive and MEKK3 confirm inactive.
Screening CCOC(=O)C1=C(C)NC(=O)NC1C1CC=CCC1 (stereo not given) returned CRFR2-BP antag inactive, MEKK2 mut-MEK5 inactive, MEKK3 PB1 HTS inactive, CRFR2-BP ag inactive, ABCB6 inh MLPCN inactive and MEKK2 WT-MEK5 inactive.
For COC(=O)c1cccc(N(CC(=O)NC2CCCC2)C(=O)CCC(=O)Nc2cc(C)on2)c1 the results were CRFR2-BP antag inactive, MEKK2 mut-MEK5 inactive, MEKK3 PB1 HTS inactive, CRFR2-BP ag inactive, ABCB6 inh MLPCN inactive and MEKK2 WT-MEK5 inactive.
Screening Cc1ccc(S(=O)(=O)N2CCC(C(=O)N/N=C/c3cccn3C)CC2)cc1 returned CRFR2-BP antag inactive, CRFR2-BP ag inactive and ABCB6 inh MLPCN inactive.
For COc1ccc(/C=C2/SC(=O)N(CCNC(=O)C3CC(=O)N(Cc4ccccc4)C3)C2=O)cc1 (stereo not given) the results were CRFR2-BP antag inactive, CRFR2-BP ag inactive and ABCB6 inh MLPCN inactive.
C/C(=N\NC(=O)C1CC1)c1ccc2c(c1)OCCO2 was read as CRFR2-BP antag inactive, MEKK2 mut-MEK5 inactive, MEKK3 PB1 HTS 4.0[inhibitor], CRFR2-BP ag inactive, ABCB6 inh MLPCN inactive, MEKK2 WT-MEK5 6.0[inhibitor], MEKK2wt confirm inactive, MEKK2mut-MEK5 inactive and MEKK3 confirm inactive.
For CCCCNCc1cc(Br)c(OCc2cccs2)c(OC)c1 the results were CRFR2-BP antag inactive, MEKK2 mut-MEK5 inactive, MEKK3 PB1 HTS inactive, CRFR2-BP ag inactive, ABCB6 inh MLPCN inactive, MEKK2 WT-MEK5 136, MEKK2wt confirm inactive, MEKK2mut-MEK5 inactive and MEKK3 confirm inactive.
`O=C1N=c2ccccc2=C1c1sc(=O)[nH]c1O` gave CRFR2-BP antag inactive, MEKK2 mut-MEK5 inactive, MEKK3 PB1 HTS inactive, CRFR2-BP ag inactive, ABCB6 inh MLPCN inactive and MEKK2 WT-MEK5 inactive.
Screening CC1(C(=O)NS(=O)(=O)c2cccc(F)c2)CCN1C(=O)C1(c2ccc(Cl)cc2)CCC1 (stereo not given) returned ABCB6 inh MLPCN inactive.
COC(=O)[C@@]12CCCN1[C@H](c1ccc(-c3ccc4c(c3)OCO4)cc1)[C@H]1C(=O)N(C)C(=O)[C@H]12 was read as CRFR2-BP antag inactive, CRFR2-BP ag inactive and ABCB6 inh MLPCN inactive.
Screening CC(c1ccccc1)N1CCn2c(nc3cc(NC(=O)c4cccs4)ccc32)C1 (stereo not given) returned CRFR2-BP antag inactive, MEKK2 mut-MEK5 inactive, MEKK3 PB1 HTS 19.0[inhibitor], CRFR2-BP ag inactive, ABCB6 inh MLPCN inactive, MEKK2 WT-MEK5 35.0[inhibitor], MEKK2wt confirm inactive, MEKK2mut-MEK5 inactive and MEKK3 confirm inactive.
Screening CC(C)C[C@@H](C(=O)NC1CCN(Cc2ccccc2)CC1)N1C(=O)N2CCc3c([nH]c4ccccc34)[C@@]2(C)C1=O returned CRFR2-BP antag inactive, MEKK2 mut-MEK5 inactive, MEKK3 PB1 HTS inactive, CRFR2-BP ag inactive, ABCB6 inh MLPCN inactive, MEKK2 WT-MEK5 142.0, MEKK2wt confirm inactive, MEKK2mut-MEK5 inactive and MEKK3 confirm inactive.
`Cc1nc([N+](=O)[O-])c(Br)n1CC(=O)c1ccc(Br)cc1` gave CRFR2-BP antag inactive, MEKK2 mut-MEK5 inactive, MEKK3 PB1 HTS 133, CRFR2-BP ag inactive, ABCB6 inh MLPCN inactive, MEKK2 WT-MEK5 inactive, MEKK2wt confirm inactive, MEKK2mut-MEK5 inactive and MEKK3 confirm inactive.
For COc1ccc(N2CCN(C(CNC(=O)C(=O)NCC3CCCO3)c3ccco3)CC2)cc1 (stereo not given) the results were CRFR2-BP antag inactive, MEKK2 mut-MEK5 inactive, MEKK3 PB1 HTS 132, CRFR2-BP ag inactive, ABCB6 inh MLPCN inactive, MEKK2 WT-MEK5 inactive, MEKK2wt confirm inactive, MEKK2mut-MEK5 inactive and MEKK3 confirm inactive.
`COc1ccc(N2C(=O)/C(=C/c3cccs3)NC2=S)cc1` gave CRFR2-BP antag inactive, MEKK2 mut-MEK5 inactive, MEKK3 PB1 HTS 141, CRFR2-BP ag inactive, ABCB6 inh MLPCN inactive, MEKK2 WT-MEK5 inactive, MEKK2wt confirm inactive, MEKK2mut-MEK5 inactive and MEKK3 confirm inactive.
`O=[N+]([O-])c1cc(C(F)(F)F)ccc1NCCNC(=S)Nc1ccc(Cl)cc1` gave CRFR2-BP antag inactive, MEKK2 mut-MEK5 inactive, MEKK3 PB1 HTS inactive, CRFR2-BP ag inactive, ABCB6 inh MLPCN inactive, MEKK2 WT-MEK5 139, MEKK2wt confirm inactive, MEKK2mut-MEK5 inactive and MEKK3 confirm inactive.
C=CCNS(=O)(=O)c1cccc2cc(C(=O)O)c(O)cc12 was read as CRFR2-BP antag inactive, MEKK2 mut-MEK5 inactive, MEKK3 PB1 HTS 134.0, CRFR2-BP ag inactive, ABCB6 inh MLPCN inactive, MEKK2 WT-MEK5 136.0, MEKK2wt confirm inactive, MEKK2mut-MEK5 inactive and MEKK3 confirm inactive.
Screening O=C(NC1CCCCCC1)C(=S)N1CCOCC1 returned CRFR2-BP antag inactive, MEKK2 mut-MEK5 inactive, MEKK3 PB1 HTS inactive, CRFR2-BP ag inactive, ABCB6 inh MLPCN inactive and MEKK2 WT-MEK5 inactive.
CC(=O)N1c2ccc(S(=O)(=O)N3CCC(C(=O)Nc4cccc(C(F)(F)F)c4)CC3)cc2CC1C (stereo not given) was read as CRFR2-BP antag inactive, MEKK2 mut-MEK5 inactive, MEKK3 PB1 HTS inactive, CRFR2-BP ag inactive, ABCB6 inh MLPCN inactive and MEKK2 WT-MEK5 inactive.
`CCN1CCN(c2ccc(NC(=O)CCc3c(C)nc4c(-c5ccccc5)c(C)nn4c3C)cc2)CC1` gave CRFR2-BP antag inactive, MEKK2 mut-MEK5 inactive, MEKK3 PB1 HTS inactive, CRFR2-BP ag inactive, ABCB6 inh MLPCN inactive, MEKK2 WT-MEK5 138.0, MEKK2wt confirm inactive, MEKK2mut-MEK5 inactive and MEKK3 confirm inactive.
`C#CCOCCOCCOCCNc1nc(N2CCN(C(=O)[C@H](CCCCN)n3cc([C@@H](N)CO)nn3)CC2)nc(N2CCN(C(=O)[C@H](Cc3cc4ccccc4[nH]3)n3cc([C@@H](N)Cc4ccc(O)cc4)nn3)CC2)n1` gave MEKK2 mut-MEK5 56, MEKK3 PB1 HTS inactive, MEKK2 WT-MEK5 190, MEKK2wt confirm inactive, MEKK2mut-MEK5 inactive and MEKK3 confirm inactive.
For CCOC(=O)c1cccc(NC(=O)c2ccc(-n3cnnn3)cc2)c1 the results were CRFR2-BP antag inactive, CRFR2-BP ag inactive and ABCB6 inh MLPCN inactive.
Screening CCc1ccc2nc(N(CCCN(C)C)C(=O)c3ccc(S(=O)(=O)N4CCCc5ccccc54)cc3)sc2c1 returned CRFR2-BP antag inactive, MEKK2 mut-MEK5 32.0, MEKK3 PB1 HTS inactive, CRFR2-BP ag inactive, ABCB6 inh MLPCN inactive, MEKK2 WT-MEK5 188.0, MEKK2wt confirm inactive, MEKK2mut-MEK5 inactive and MEKK3 confirm inactive.

From PubChem
